These results are taken from PubChem BioAssay (NCATS).

Where “and” joins values, the source holds several entries; their conditions need not be identical. Equal values may be shown once. Records with an inconclusive call do not appear. Some compounds were tested as several samples or in several runs, with calls that do not always agree. Calls of active or inactive are those of the source. Unless noted, calls come from the whole dose curve; as a rule, active = well fitted curve in either direction with a large enough effect (not every such curve was filed as active); inconclusive = small, poorly fitted or top-dose-only effect, or another doubt; inactive = flat fitted curve, though single readings scatter. Some results are limits rather than exact numbers.

A short description of assay [1]: AP1 Signaling Pathway (AID 357).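 Note: ME-180 reporter cells stimulated with EGF at its EC50 level; % is set by controls: 0 for no effect and ±100 for the full control effect.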 The note with it: ME-180 AP-1-bla reporter, EGF-induced, beta-lactamase ratio, 5 h. The method, boiled down:
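Beta-lactamase reporter under AP-1 response element, ME-180 background. Stimulus: EC50 EGF. Compound exposure 5 h, 37 °C. Detection: CCF4, 2.5 h RT, 460/530 nm. Values: AC50 from titration.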

The target in assay [2] is Cytochrome P450 1A2 (Homo sapiens) (UniProt P05177). The assay is described as follows: p450-cyp1a2 (AID 410; calls by dose curve;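 note: -100% = full effect of reference inhibitor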). The essentials:
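O-Demethylation of luciferin 6' methyl ether by human CYP1A2 is monitored as luciferase luminescence. Substrate sits at Km (100uM); enzyme is 20nM. Values are scaled to 57 uM furafylline as maximal inhibition.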

A short description of assay [3]: NFAT Signaling Pathway (AID 444).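 Note: carbachol stimulus at about its EC50 of 1 µM final; % is set by controls: 0 for no effect and ±100 for the full control effect.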 Particulars: Jurkat NFAT-bla M1, carbachol, beta-lactamase ratio, 5 h. The essentials: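 Jurkat cells with NFAT-driven β-lactamase reporter and co-expressed M1 receptor, stimulated with carbachol (final 1 uM, ~EC50), compound titration, 5 h at 37 °C. CCF4 loaded 1 h at RT; 460/530 nm ratio gave %activity and AC50.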
Assay [4] can be described thus: Stat Signaling Pathway (AID 446).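 Note: ME-180 cervical cancer cells given 40 pM IL-6 alongside compound; SIE-controlled beta-lactamase reporter measured as 460/530 nm FRET emission ratio; % is set by controls: 0 for no effect and ±100 for the full control effect.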 Particulars: ME-180 (cervical carcinoma) SIE beta-lactamase reporter, IL-6 stimulated, 5 h. The essentials: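 Emission at 460 and 530 nm (excitation 405 nm) reports SIE-controlled beta-lactamase in ME-180 cells. Cells received compound with 40 pM IL-6 for 5 hrs at 37 C; data scaled between 300 pM IL-6 and 125 nM JAK-inhibitor controls.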
Assay [5] concerns the target Glucocorticoid receptor (Homo sapiens) (UniProt P04150). The assay is described as follows: GR-GFP Redistribution (AID 450;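 active = compounds whose dose series gives a full or clear partial fitted curve of increased nuclear translocation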; note: potency is the fitted concentration of half-maximal effect). Particulars: U2OS GR-GFP nuclear translocation, laser cytometry, 2 h.
Assay [6] shares this target. Description: GR-EFC Redistribution (AID 451; calls by dose curve; note: potency is the fitted concentration of half-maximal effect). Particulars: CHO-K1 GR-EFC translocation, beta-gal luminescence, 2 h. The essentials:
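CHO-K1 cells expressing nuclear EA and GR-ED fragments of b-gal; compounds titrated up to 46 uM final, 2 h at 37 C. GR nuclear translocation read as complemented b-gal luminescence after 1 h RT detection.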

Assay [7] deals with 3',5'-cyclic-AMP phosphodiesterase 4B (Homo sapiens) (UniProt Q07343). Description: qHTS Assay for Inhibitors of PDE-IV (AID 607; active = well fitted activation curve with a large enough effect in the main read-out, with a control signal flat, not every such curve was filed as active; note: potency is the fitted concentration of half-maximal effect). The method, boiled down:
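The readout is membrane depolarisation from a cAMP-sensing CNG channel, detected with a potential dye at ex 535/em 590. Cells were HEK293-derived (endogenous PDE-IV) at 1000 cells/well, titrated up to 22.9 uM final.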

For assay [8], the target named is Cytochrome P450 2D6 (Homo sapiens) (UniProt P10635). The assay is described as follows: qHTS Assay for Inhibitors and Substrates of Cytochrome P450 2D6 (AID 891; active = well fitted curve in the direction sought with a large enough effect; an effect the other way counts as inactive or inconclusive;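 note: luciferin methyl ether substrate demethylated by CYP2D6 with NADPH regeneration; % is set by controls: 0 for no effect and ±100 for the full control effect; nearly all actives have a fitted effect of over 60% in size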). The method, boiled down: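 Luminescent read-out of luciferin formed by 5 nM human CYP2D6 demethylating 30 uM Luciferin-ME EGE (Km level) over 60 min at room temperature after NADPH regeneration addition. Data normalized to full inhibition by 1.43 uM quinidine.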

Assay [9] addresses Cytochrome P450 2C19 (Homo sapiens) (UniProt P33261). Description: qHTS Assay for Inhibitors and Substrates of Cytochrome P450 2C19 (AID 899; active = well fitted curve in the direction sought with a large enough effect; an effect the other way counts as inactive or inconclusive; note: % is set by controls: 0 for no effect and ±100 for the full control effect; nearly all actives have a fitted effect of over 60% in size). The method, boiled down: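 Luminescent read-out of luciferin formed from Luciferin-H EGE (10uM, equal to KM). Enzyme 5nM in 50mM KPO4; compound added, 10 min at 37C, then NADPH regenerating system for 60 min at 37C. Full inhibition defined by 57uM ketoconazole.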

Assay [10] has as its target Mitogen-activated protein kinase 10 (Mus musculus) (UniProt Q61831). Description: JNK3 AlphaScreen Assay (AID 530).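 Note: kinase came from lysate of stimulated human HepG2 cells; signal reports phosphorylation of biotinylated GST-cJun 1-79 at Ser73 with 10 µM ATP; % is set by controls: 0 for no effect and ±100 for the full control effect.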 The method, boiled down:
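Activity was read by AlphaScreen after JNK3-containing HepG2 lysate (cytokine pre-activated) phosphorylated biotinylated GST-cJun with 10 uM ATP at room temperature. Phospho-Ser73 cJun antibody with Protein-A acceptor beads provided detection.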

Assay [11] deals with Guanine nucleotide-binding protein G(i) subunit alpha-1 (Homo sapiens) (UniProt P63096). Description: qHTS Assay for Inhibitors of RGS12 GoLoco Motif Activity (Green Fluorophore) (AID 879; active = well fitted curve in the direction sought with a large enough effect; an effect the other way counts as inactive or inconclusive;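 note: 0% = labeled peptide with Gαi1 and full inhibition = labeled peptide alone without protein; negative values mean loss of peptide binding seen as reduced polarization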). The method, boiled down:
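A drop in FITC polarization marked displacement of the FITC-tagged RGS12 GoLoco peptide (10 nM) from Gαi1 (50 nM). Compounds were incubated 10 min at room temperature in Tris pH 7.5 buffer containing 150 mM NaCl, 0.1 mM GDP and 0.05% NP40; unlabeled peptide titration served as control.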

The nature of assay [12]: qHTS Assay for Identification of Small Molecule Agonists for Thrombopoietin (TPO) Signaling Pathway (AID 917; active = well fitted curve in the direction sought with a large enough effect; an effect the other way counts as inactive or inconclusive; note: % is set by controls: 0 for no effect and ±100 for the full control effect). The essentials: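 Luciferase reporter (Glycoprotein IIb promoter) in IL-3-deprived Ba/F3 cells carrying human TPO receptor; compounds co-added with 26 pM TPO, incubated 24 h, 37 C. Steadylite luminescence measured after 10 min.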
The target of assay [13] is Pyruvate kinase (Leishmania mexicana) (UniProt Q27686). The assay is described as follows: qHTS Validation Assay for Inhibitors of Leishmania Mexicana Pyruvate Kinase (AID 945; active = well fitted curve in the direction sought with a large enough effect; an effect the other way counts as inactive or inconclusive;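 note: 0% = DMSO only neutral control wells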). The essentials:
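Substrate mix (0.5 mM PEP, 0.1 mM ADP, 7 mM MgCl2, 50 mM KCl, pH 7.2 imidazole) received compound by pin tool, then 0.2 nM LmPYK E451W. After 1 h at room temperature, PKLight was added and luminescence measured.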

In assay [14] the target is Pyruvate kinase PKM (Homo sapiens) (UniProt P14618). Description: qHTS Assay for Activators of Human Muscle Pyruvate Kinase (AID 954; active = well fitted curve in the direction sought with a large enough effect, not every such curve was filed as active;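 note: 0% = uninhibited enzyme and -100% = no enzyme or full thiadiazolimine inhibition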). The essentials:
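PKM2, human, >95% pure, 0.1 nM; PEP 0.5 mM (Km), ADP 0.1 mM; 50 mM imidazole pH 7.2, 50 mM KCl, 0.01% Tween 20, 0.05% BSA; 1 h RT; luciferase luminescence readout.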

For assay [15], the target named is Alpha-galactosidase A (Homo sapiens) (UniProt P06280). Description: Counterscreen for Glucocerebrosidase Inhibitors: qHTS Assay for Human alpha-Galactosidase at pH 4.5 (AID 992; active = well fitted curve in the direction sought with a large enough effect; an effect the other way counts as inactive or inconclusive; note: 0% is about no effect). The method, boiled down:
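Fluorogenic 4-MU alpha-D-galactoside (80 uM) hydrolysis, 2 nM enzyme, pH 4.5 citrate buffer + 0.005% Tween-20; 20 min RT; NaOH/glycine pH 10 stop; Ex365/Em440. Compounds titrated 0.7 nM–77 uM; Hill-equation AC50.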

Assay [16] deals with alpha-glucosidase (Oryza sativa, rice) (UniProt Q653V4). The assay is described as follows: Counterscreen for Glucocerebrosidase Inhibitors: qHTS Assay for Rice alpha-Glucosidase at pH 5.0 (AID 997; active = well fitted curve in the direction sought with a large enough effect; an effect the other way counts as inactive or inconclusive;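 note: 0% = full activity with enzyme and -100% = basal without enzyme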). The method, boiled down: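 Endpoint fluorogenic assay at pH 5.0: compounds (0.7 nM to 77 uM) titrated against 4 nM rice enzyme and 400 uM 4-MU-alpha-glucoside for 20 min at room temperature; NaOH/glycine stop, read ex 365/em 440 nm, Hill-fitted AC50.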

The nature of assay [17]: qHTS Assay for Identification of Small Molecule Antagonists for NFkB Signaling Pathway (AID 895; active = well fitted inhibition curve with a large enough effect in the signal ratio, with a control signal flat, not every such curve was filed as active; the % refers to the signal ratio; note: % is set by controls: 0 for no effect and ±100 for the full control effect). The essentials:
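ME-180 NFkB-bla cells (beta-lactamase under NFkB response element), plated overnight, treated with compound then 10 pM TNF alpha (about EC50) for 5 hrs at 37 C. LiveBLAzer FRET read at 460/530 nm emission, 405 nm excitation.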

Where [18] appears, read: at 7.69 µM (top of the series) unless noted.

Sequence of Guanine nucleotide-binding protein G(i) subunit alpha-1 (Homo sapiens) (P63096 whole entry, looked up): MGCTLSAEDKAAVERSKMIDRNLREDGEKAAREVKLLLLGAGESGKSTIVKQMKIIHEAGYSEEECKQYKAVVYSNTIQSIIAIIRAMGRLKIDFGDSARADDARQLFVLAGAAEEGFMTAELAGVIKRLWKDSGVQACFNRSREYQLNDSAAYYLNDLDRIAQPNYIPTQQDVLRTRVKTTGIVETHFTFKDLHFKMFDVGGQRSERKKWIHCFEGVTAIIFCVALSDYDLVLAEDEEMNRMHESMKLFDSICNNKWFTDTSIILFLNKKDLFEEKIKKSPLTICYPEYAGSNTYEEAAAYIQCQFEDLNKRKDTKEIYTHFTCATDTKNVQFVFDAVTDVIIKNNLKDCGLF
Sequence of 3',5'-cyclic-AMP phosphodiesterase 4B (Homo sapiens) (Q07343 whole entry, looked up): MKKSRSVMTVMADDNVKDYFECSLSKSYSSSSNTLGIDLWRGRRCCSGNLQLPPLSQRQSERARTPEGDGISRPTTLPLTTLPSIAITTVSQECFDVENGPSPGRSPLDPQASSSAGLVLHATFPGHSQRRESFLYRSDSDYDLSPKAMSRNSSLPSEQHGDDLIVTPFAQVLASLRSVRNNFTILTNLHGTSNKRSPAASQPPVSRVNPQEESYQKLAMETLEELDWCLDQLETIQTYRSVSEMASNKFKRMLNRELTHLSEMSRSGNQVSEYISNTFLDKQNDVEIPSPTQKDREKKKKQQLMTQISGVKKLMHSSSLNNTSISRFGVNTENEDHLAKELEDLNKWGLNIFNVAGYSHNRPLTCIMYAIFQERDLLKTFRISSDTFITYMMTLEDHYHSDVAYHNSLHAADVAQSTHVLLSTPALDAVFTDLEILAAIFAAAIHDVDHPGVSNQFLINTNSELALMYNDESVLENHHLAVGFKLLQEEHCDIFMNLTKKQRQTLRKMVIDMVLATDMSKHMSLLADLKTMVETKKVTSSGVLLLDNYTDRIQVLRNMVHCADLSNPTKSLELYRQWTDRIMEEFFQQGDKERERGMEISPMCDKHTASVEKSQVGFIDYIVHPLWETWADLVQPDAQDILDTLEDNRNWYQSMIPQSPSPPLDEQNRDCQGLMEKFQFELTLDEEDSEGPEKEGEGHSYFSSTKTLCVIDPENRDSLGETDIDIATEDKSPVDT
Sequence of Pyruvate kinase (Leishmania mexicana) (Q27686 2-499 E452W): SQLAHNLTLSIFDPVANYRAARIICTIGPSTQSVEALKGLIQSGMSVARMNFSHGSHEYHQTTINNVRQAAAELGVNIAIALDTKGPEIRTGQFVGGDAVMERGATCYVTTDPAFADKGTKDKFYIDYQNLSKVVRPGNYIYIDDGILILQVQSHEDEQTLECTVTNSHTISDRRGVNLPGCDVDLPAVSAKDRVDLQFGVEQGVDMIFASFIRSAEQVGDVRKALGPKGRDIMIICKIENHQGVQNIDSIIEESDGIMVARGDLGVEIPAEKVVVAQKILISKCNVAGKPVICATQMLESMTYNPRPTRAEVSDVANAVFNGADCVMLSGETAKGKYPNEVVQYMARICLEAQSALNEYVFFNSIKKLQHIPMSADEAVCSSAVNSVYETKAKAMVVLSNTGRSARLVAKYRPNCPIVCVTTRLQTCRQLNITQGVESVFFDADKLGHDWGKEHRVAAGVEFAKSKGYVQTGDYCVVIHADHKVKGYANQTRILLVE
Sequence of Glucocorticoid receptor (Homo sapiens) (P04150 whole entry, looked up): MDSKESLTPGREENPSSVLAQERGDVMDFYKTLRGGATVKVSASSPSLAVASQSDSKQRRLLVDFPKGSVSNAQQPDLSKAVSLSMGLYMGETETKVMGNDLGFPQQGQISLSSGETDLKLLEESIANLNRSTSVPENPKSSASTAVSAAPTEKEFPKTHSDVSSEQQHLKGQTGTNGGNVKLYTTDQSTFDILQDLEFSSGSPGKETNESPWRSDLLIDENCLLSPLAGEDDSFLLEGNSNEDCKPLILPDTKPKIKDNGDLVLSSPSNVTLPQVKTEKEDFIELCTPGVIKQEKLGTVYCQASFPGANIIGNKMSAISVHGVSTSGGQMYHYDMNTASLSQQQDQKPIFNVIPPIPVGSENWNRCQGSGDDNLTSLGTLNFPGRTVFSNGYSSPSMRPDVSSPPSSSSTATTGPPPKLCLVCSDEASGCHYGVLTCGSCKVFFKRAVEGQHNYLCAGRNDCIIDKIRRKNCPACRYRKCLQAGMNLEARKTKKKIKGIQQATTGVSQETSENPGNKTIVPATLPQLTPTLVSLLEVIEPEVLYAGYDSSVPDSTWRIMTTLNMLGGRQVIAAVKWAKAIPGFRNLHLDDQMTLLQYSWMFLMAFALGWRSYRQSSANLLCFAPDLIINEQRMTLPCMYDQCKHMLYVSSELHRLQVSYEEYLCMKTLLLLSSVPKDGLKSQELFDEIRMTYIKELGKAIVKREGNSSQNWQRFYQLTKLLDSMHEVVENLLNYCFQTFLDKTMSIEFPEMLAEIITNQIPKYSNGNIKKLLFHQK
Sequence of Cytochrome P450 1A2 (Homo sapiens) (P05177 whole entry, looked up): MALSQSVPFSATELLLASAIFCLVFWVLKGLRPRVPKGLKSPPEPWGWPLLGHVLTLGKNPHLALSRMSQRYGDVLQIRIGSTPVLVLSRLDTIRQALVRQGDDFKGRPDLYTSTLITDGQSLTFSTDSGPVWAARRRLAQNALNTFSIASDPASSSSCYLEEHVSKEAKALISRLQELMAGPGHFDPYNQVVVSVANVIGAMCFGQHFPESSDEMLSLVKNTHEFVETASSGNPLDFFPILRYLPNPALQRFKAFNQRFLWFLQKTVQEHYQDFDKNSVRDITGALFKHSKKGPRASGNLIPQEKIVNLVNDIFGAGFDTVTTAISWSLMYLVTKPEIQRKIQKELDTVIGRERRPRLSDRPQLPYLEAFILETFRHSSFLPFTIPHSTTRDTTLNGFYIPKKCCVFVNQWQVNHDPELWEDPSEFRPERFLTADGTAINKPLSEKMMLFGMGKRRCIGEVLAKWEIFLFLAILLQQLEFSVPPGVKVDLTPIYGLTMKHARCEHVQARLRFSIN
Sequence of Pyruvate kinase PKM (Homo sapiens) (P14618 whole entry, looked up): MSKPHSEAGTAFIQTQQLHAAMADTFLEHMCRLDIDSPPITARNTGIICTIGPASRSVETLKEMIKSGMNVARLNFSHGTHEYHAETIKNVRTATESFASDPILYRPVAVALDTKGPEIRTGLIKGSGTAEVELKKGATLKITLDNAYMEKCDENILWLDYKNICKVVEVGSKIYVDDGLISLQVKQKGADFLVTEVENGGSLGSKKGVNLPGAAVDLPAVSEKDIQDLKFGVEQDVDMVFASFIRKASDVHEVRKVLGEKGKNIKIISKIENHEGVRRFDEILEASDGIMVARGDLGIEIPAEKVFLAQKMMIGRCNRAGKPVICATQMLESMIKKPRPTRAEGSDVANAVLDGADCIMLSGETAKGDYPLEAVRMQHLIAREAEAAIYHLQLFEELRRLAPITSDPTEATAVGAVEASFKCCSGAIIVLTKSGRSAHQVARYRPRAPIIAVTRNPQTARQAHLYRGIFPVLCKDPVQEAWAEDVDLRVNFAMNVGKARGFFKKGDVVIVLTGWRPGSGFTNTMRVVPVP
Sequence of Alpha-galactosidase A (Homo sapiens) (P06280 whole entry, looked up): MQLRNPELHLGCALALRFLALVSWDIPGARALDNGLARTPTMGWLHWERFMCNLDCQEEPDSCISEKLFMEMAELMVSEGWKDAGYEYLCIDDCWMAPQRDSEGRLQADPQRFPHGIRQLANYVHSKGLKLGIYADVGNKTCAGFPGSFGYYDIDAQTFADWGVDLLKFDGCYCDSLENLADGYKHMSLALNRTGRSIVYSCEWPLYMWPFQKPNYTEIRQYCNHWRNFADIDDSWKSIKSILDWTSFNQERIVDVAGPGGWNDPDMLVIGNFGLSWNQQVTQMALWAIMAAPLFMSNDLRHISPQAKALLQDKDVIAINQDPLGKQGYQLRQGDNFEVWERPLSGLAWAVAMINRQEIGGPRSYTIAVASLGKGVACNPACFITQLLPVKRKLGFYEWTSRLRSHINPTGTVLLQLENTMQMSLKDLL
Sequence of Cytochrome P450 2C19 (Homo sapiens) (P33261 whole entry, looked up): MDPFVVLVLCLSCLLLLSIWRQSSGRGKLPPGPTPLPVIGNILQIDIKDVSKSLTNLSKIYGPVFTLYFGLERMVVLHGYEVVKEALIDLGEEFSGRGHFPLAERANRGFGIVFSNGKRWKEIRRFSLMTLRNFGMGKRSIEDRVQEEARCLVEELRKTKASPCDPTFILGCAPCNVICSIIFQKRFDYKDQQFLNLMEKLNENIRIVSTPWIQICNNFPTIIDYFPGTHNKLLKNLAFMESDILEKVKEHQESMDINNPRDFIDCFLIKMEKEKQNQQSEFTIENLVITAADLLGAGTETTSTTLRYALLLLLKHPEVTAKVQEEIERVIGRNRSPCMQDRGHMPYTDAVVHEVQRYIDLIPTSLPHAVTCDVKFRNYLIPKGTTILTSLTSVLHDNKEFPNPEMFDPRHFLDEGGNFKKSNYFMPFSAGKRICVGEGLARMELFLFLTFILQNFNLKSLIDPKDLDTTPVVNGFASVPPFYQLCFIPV
Sequence of Cytochrome P450 2D6 (Homo sapiens) (P10635 whole entry, looked up): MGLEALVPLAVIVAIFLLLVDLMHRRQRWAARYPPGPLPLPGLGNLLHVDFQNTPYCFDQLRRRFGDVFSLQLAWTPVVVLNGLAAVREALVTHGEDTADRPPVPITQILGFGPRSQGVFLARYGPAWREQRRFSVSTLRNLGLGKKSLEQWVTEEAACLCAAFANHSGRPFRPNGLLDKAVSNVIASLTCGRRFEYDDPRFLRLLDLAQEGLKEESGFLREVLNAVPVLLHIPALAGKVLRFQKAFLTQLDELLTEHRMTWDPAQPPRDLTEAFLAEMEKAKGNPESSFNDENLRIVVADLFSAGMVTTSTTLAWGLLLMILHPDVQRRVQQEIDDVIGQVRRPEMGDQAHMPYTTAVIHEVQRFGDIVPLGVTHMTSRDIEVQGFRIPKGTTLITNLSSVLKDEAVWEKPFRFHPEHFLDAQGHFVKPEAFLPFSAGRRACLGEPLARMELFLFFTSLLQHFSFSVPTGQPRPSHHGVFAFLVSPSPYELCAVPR

Consider `N[C@H](COP(=O)(O)O)C(=O)O`, for which the activity change, negative = inhibition in assay [1] (setting [18]) was -5.61% [at 38 µM] (inactive); in assay [3] (setting [18]), 1.24% [at 38 µM] (inactive). The Potency entry in assay [2], in [7], in assay [8] and in [9] was “inactive” in each case. For the same compound, the activity, negative = inhibition in [4] (setting [18]) is 20.2% [at 38 µM] (inactive). The Potency in assay [5] and in [6] was > 46 µM (inactive) each time.
For the compound `N#CC(CC(=O)O)=C(c1ccccc1)c1ccccc1`, the activity change, negative = inhibition in assay [1] (setting [18]) was 6.62% (inactive); in [2], -14.5% [at 2.29 µM] (inactive); in assay [3] (setting [18]), -1.1% (inactive). Also, in assay [4] (setting [18]), the activity, negative = inhibition was 1.35% (inactive). Moreover, the Potency in [5] was > 46 µM (inactive); in assay [6], > 9.22 µM (inactive). In addition, the Potency entry in assay [10] and in [7] was “inactive” in each case.
On to `CN1[C@@H]2CC[C@H]1CC(OC(=O)[C@@H](CO)c1ccccc1)C2` (stereo partly drawn), for which the activity change, negative = inhibition in [1] (at 17.2 µM (top of the series)) was -0.827% (inactive) and 1.39% (inactive); in assay [1] (at 38 µM (top of the series)), 10.7% (inactive) and -6.14% (inactive); in assay [3] (setting [18]), -38.1% [at 17.2 µM] (active). The activity, negative = inhibition in assay [4] (at 17.2 µM (top of the series)) is 10.3% (inactive) and 3.29% (inactive); in assay [4] (at 38 µM (top of the series)), 27.8% (inactive) and 8.42% (inactive). Also, the Potency entry in assay [10] and in assay [16] was “inactive” each time. Moreover, the outcome in [11], in [12], in assay [13], in assay [14] and in assay [15] was inactive.
With `CN(C)[C@H]1C(=O)C(C(=O)NCN2CCCC2)=C(O)[C@]2(O)C(=O)C3=C(O)c4c(O)cccc4[C@](C)(O)[C@H]3C[C@H]12`, the activity change, negative = inhibition was -4.67% (inactive) in [1] (setting [18]) and 6.5% (inactive) in assay [3] (setting [18]). Also, the Potency result in [2], in assay [10] and in assay [7] was “inactive” each time. Also, the activity, negative = inhibition in [4] (setting [18]) was -11.7% (inactive). The Potency in assay [5] is > 46 µM (inactive); in assay [6], > 9.22 µM (inactive).
In the case of `CC[C@@H](Nc1ncnc2nc[nH]c12)C(=O)O`, the activity change, negative = inhibition in [1] (setting [18]) was -11.2% (inactive); in assay [3] (setting [18]) it was -4.99% (inactive). Moreover, the Potency entry in [2], in assay [10] and in [7] was “inactive” each time. Besides, in assay [4] (setting [18]), the activity, negative = inhibition was 0.774% (inactive). For the same compound, the values for the Potency in assay [5] and in [6] were > 46 µM (inactive) and > 9.22 µM (inactive), respectively.
Take `CC(C)(C)c1ccc([C@@H](O)CCCN2CCC(C(O)(c3ccccc3)c3ccccc3)CC2)cc1`: the activity change, negative = inhibition is 2.82% (inactive) in assay [1] (at 17.2 µM (top of the series)), 6.21% (inactive) in assay [1] (at 38 µM (top of the series)), -18.2% (inactive) in [3] (at 17.2 µM (top of the series)) and -0.347% (inactive) in [3] (at 38 µM (top of the series)). Moreover, the activity, negative = inhibition in [4] (at 17.2 µM (top of the series)) was -5.86% (inactive); in [4] (at 38 µM (top of the series)), 9.55% (inactive). Also, the Potency was > 46 µM (inactive) and > 20.6 µM (inactive) in assay [5]; > 46 µM (inactive) and > 20.6 µM (inactive) in [6]; 2 µM (active) and inactive in assay [7]. Moreover, the Potency entry in [10] is “inactive”.
On to `Cc1cc2sc(C)[n+](CCCOS(=O)(=O)O)c2cc1C`, for which the results for the activity change, negative = inhibition in assay [1] (setting [18]) and in assay [3] (setting [18]) were -5.1% (inactive) and 7.47% (inactive), respectively. Further, the Potency entry in assay [2], in [10] and in assay [7] was “inactive” throughout. Also, the activity, negative = inhibition in [4] (setting [18]) is 1% (inactive). Moreover, the figures for the Potency in assay [5] and in assay [6] were > 46 µM (inactive) and > 9.22 µM (inactive), respectively.
As to `O=C(O)CCCC[C@H]1CCSS1`, the activity change, negative = inhibition in assay [1] (setting [18]) was -4.68% [at 38 µM] (inactive); in [3] (setting [18]), -1.58% [at 38 µM] (inactive). For the same compound, the Potency entry in assay [2], in assay [10], in assay [7], in assay [17] and in [16] was “inactive” in each case. Moreover, the activity, negative = inhibition in [4] (setting [18]) was -7.28% [at 38 µM] (inactive). In addition, the Potency in [5] and in assay [6] was > 46 µM (inactive) throughout. Moreover, the call in [11], in [12], in [13], in assay [14] and in [15] was inactive.
